Consider 40 compounds from PubChem BioAssay (EPA / NIEHS).

Calls of active or inactive are those of the source. The calls were made as follows: active = hit-call score of the fitted dose curve at least 0.9, where 1 is the maximum; inactive = score below 0.9.

Broadly, the AC50 is the concentration giving half of the maximal activity seen.

The assay can be described thus: ATG_M_19_CIS: Attagene CIS-FACTORIAL HepG2 Assay for M19 Transcription Factor (Internal Marker) (AID 2282939). The settings on record: HepG2 Attagene CIS-FACTORIAL M19 internal marker reporter; actives raise or lower the signal. The protocol:
ATG_CIS is a cell-based, multiplexed-readout assay that uses HepG2, a human liver cell line, with measurements taken at 24 hours after chemical dosing in a 24-well plate.ATG_M_19_CIS is one of 52 assay component(s) measured or calculated from the ATG_CIS assay. It is designed to make measurements of mRNA induction, a form of inducible reporter, as detected with fluorescence intensity signals by Reverse transcription polymerase chain reaction (RT-PCR) and Capillary electrophoresis technology.Data from the assay component ATG_M_19_CIS was analyzed into 1 assay endpoint. This assay endpoint, ATG_M_19_CIS, was analyzed with bidirectional fitting relative to DMSO as the negative control and baseline of activity. Using a type of inducible reporter, measures of mRNA for gain or loss-of-signal activity can be used to understand the background control at the transcription factor-level as they relate to the gene . Furthermore, this assay endpoint can be referred to as a secondary readout, because this assay has produced multiple assay endpoints where this one serves a background control function. To generalize the intended target to other relatable targets, this assay endpoint is annotated to the background measurement intended target family, where the subfamily is internal marker.
Human liver HepG2 cells are transiently transfected with multiple reporter transcription units (MRTUs) in 6-well plates using FuGene 6 reagent (Roche; 3 ml FuGene/1 mg DNA). The MRTU constructs are regulated by a cis-regulating element (promoter). […] A major difference between the CIS and TRANS system is that in CIS activities of endogenous TFs are measured, whereas the TRANS assay evaluates changes in activities of exogenous, chimeric NR-Gal4 proteins. […] At the end of 24 hour incubation, total RNA was isolated using TriZol reagent (Invitrogen). The isolated RNA is then reverse-transcribed using oligo(dT) primer and Mo-MLV reverse transcriptase (Invitrogen) with DNAse I (Ambion) treatment for 30 min. The one-tenth of the produced cDNA was amplified by PCR using Taq DNA polymerase (Invitrogen) and two reporter sequence-specific primers. The PCR products were fluorescently labeled by primer extension with 6-arboxyfluorescein (6-FAM) 5'-labeled reporter sequence-specific primer (2 min at 95 C, 20 s at 68 C and 10 min at 72 C) and these products were digested with 5U of HpaI (New England Biolabs) for 2h at 37 C. The fragments were purified using Qiaquick PCR columns (Qiagen), analyzed on an ABI 3130xL genetic analyzer (Applied Biosystems) with peak positions identified by using a set of X-rhodamine (ROX)-labeled MapMarker1000 molecular weight standards (BioVentures). The raw capillary electrophoresis data was processed using Attagraph software (Attagene).
Regarding `CC=Cc1ccc(O)c(OC)c1`, the outcome was inactive. On to `NC(=O)Cn1c(=O)cc(CCN2CCN(c3nccc4sccc34)CC2)c2ccc(F)cc21`, for which the compound was classed as inactive. `NCCO`: the result was inactive. On the same count and under the same terms, with `CCOC(=O)C(C)(C)Oc1ccc(Cl)cc1` the entry was “inactive”. On the same count and under the same terms, with `CCCCN(CCCC)CCCC` the entry was “inactive”; with `C[C@]12C=CC(=O)C=C1CC[C@@H]1[C@@H]2C(=O)C[C@@]2(C)[C@H]1CC[C@]2(O)C(=O)CO`, “inactive”.

For the compound `CC(=O)Oc1ccccc1C(=O)O`, the outcome was inactive. `Cc1cccc(C)c1O`: the call was inactive. On the same count and under the same terms, with `CCCCCC(=O)O` the entry was “inactive”. Still for that read-out and setting: with `CC1(C)CC(N=C=O)CC(C)(CN=C=O)C1` (stereo not given) the entry was “inactive”; with `Cc1c(C(=O)O)c(O)cc2c1C(=O)c1c(O)c([C@@H]3O[C@H](CO)[C@@H](O)[C@H](O)[C@H]3O)c(O)c(O)c1C2=O`, “inactive”; with `CCCCCCC(=O)OCC`, “inactive”.

Take `Cc1ccc(C)c(C)c1`: the outcome was inactive. The same measure, in the same setting: the entry for `Cc1ccccc1Cl` is “inactive”; for `CC(=O)OCCOCCOCCOC(C)=O` it is “inactive”. Same read-out and setting: the entry for `CCCCOC(=O)CCCCCCCCC(=O)OCCCC` is “inactive”; for `CN1CCCC1=O` it is “inactive”; for `CC(CO)OC(C)CO` (stereo not given) (tested in a mixture with another compound) it is “inactive”. Same read-out and setting: with `Cc1cccc(Nc2cc(Cl)nc(SCC(=O)O)n2)c1C` the entry was “inactive”; with `CCOc1ccc2c(c1)C(C)=CC(C)(C)N2`, “inactive”; with `O=c1c(O)c(-c2ccc(O)c(O)c2)oc2cc(O)cc(O)c12`, “inactive”. Turning to `C[Si]1(C)O[Si](C)(C)O[Si](C)(C)O[Si](C)(C)O1`, the compound was called inactive.

Turning to `CCOC(=O)CCC(=O)OCC`, the compound was called inactive.

Regarding `FC(F)(F)C(F)(F)C(F)(F)C(F)(F)C(F)(F)C(F)(F)CCI`, the result was inactive.

As for `O=C(N[C@@H](Cc1ccccc1)[C@@H](O)C(=O)N1C[C@@H](O)[C@@H](O)C1)c1cc2cc(Cl)ccc2[nH]1`, the result was inactive. Same read-out and setting: with `CCCCCCCC=O` the entry was “inactive”; with `COc1cc(-c2nc(NC(=O)c3cc4cc(C)cc(C)c4n3CC(=O)O)sc2CCC2CCCCC2)c(OC)cc1Cl`, “inactive”. In the case of `CCCCCCCCCCCCCCCCCC(=O)O`, the compound was classed as inactive. `Nc1ccc2c(c1)C(=O)c1ccccc1C2=O`: the outcome was inactive. On the same count and under the same terms, with `Oc1ccc2c(c1)OC[C@@H](N1CCC(O)(c3ccc(F)cc3)CC1)[C@H]2O` the entry was “inactive”. On the same count and under the same terms, the entry for `O=C(O)Cc1ccccc1Nc1c(Cl)cccc1Cl` is “inactive”.

Regarding `Cc1nc(C)nc(N2C[C@@H](C)N(c3ccnc([C@@H](C)O)n3)[C@@H](C)C2)n1`, the compound was called inactive. Still for that read-out and setting: the entry for `Cc1cc(=O)[nH]c(=S)[nH]1` is “inactive”; for `O=c1[nH]cc(F)c(=O)[nH]1` it is “inactive”. On the same count and under the same terms, with `CCc1c(C(=O)NN2CCCCC2)nn(-c2ccc(Cl)cc2Cl)c1-c1ccc(Br)cc1` the entry was “inactive”; with `CN[C@H]1CC[C@@H](c2ccc(Cl)c(Cl)c2)c2ccc(S(N)(=O)=O)cc21`, “inactive”. In the case of `CN1CCN(Cc2cc(-c3ccc4[nH]c(=O)oc4c3)co2)[C@@H](c2ccc(F)cc2)C1`, the compound was called inactive. Still for that read-out and setting: the entry for `c1cc(-c2ccncc2)ccn1` is “inactive”; for `C=CCc1ccc(O)c(OC)c1` it is “inactive”. As for `CC1=C(/C=C/C(C)=C/C=C/C(C)=C/CO)C(C)(C)CCC1`, the AC50 is 172 µM (active).
